From PubChem
LDHA inh – LDHA (human) enzyme inhibition; activity change, % (values are at about 110 or 230 µM); P00338; 480,000 tested, 0.15% active; purified LDHA, NADH/diaphorase-resazurin fluorescence; active compounds read low; in the data active = activity change below about -30%; inconclusive = mostly about -25% to -30%;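 also: plate controls were DMSO wells for no effect and wells without enzyme for full effect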
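Human LDH5 (2 nM) was incubated with 0.06 mM NADH and 0.2 mM pyruvate for 5 min at room temperature in Tris pH 7.4. Remaining NADH was coupled through diaphorase/resazurin, and resorufin fluorescence was read at 0 and 20 min.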
IL-1B inflam inh – inhibitors of inflammasome signaling (IL-1 beta secretion); THP-1 LPS/ATP IL-1B secretion, AlphaLISA, 16 h; active compounds read low; activity change, % at 57.5 µM; 360,000 tested, 4.7% active; AID 743279; in the data active = activity change below about -50%; inconclusive = mostly about -30% to -49%
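Secreted IL-1B measured by AlphaLISA bead assay after 16 h compound exposure of THP-1 cells; compounds (final up to 57.5 uM) added 1 h before LPS (250 ng/mL) and ATP (1.25 mM) stimulation; lower signal means less secretion.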
DT40 TDP1 no CPT – qHTS for Inhibitors of human tyrosyl-DNA phosphodiesterase 1 (TDP1): qHTS in cells in absence of CPT | DT40 Tdp1-/- hTDP1 cells, no CPT, ATP luminescence, 48 h | 420,000 tested, 15% active | AID 686978, 2013 | Potency, µM (doses to about 46.2 µM), for inactives: at the top dose activity change, negative = growth inhibition, most hits filed as inhibitors; also: potency is read from the fitted curve at half-maximal effect; nearly all actives have a fitted effect of over 55% in size
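Luminescent ATP content (CellTiter-Glo) served as the growth readout. Knockout chicken DT40 cells expressing human TDP1 were exposed to compounds without camptothecin for a minimum 48 hr at 37 °C.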
DT40 TDP1 CPT – growth inhibition of DT40 Tdp1-/-;hTDP1 cells with camptothecin (screen for TDP1 inhibitors); chicken DT40 Tdp1-/-;hTDP1 cells + 20 nM CPT, ATP luminescence, 48 h; Potency, µM (highest dose often 46.2 µM), without a hit: at the highest dose activity change, negative = growth inhibition, hits mostly inhibitors; 420,000 tested, 12% active; AID 686979; also: potency is read from the fitted curve at half-maximal effect; nearly all actives have a fitted effect of over 55% in size
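Chicken DT40 Tdp1-/- cells stably complemented with human TDP1 were seeded at 400 cells/well in medium containing 20 nM camptothecin, exposed to pin-transferred compounds, and grown at 37 °C for at least 48 hr. Viability was read as ATP luminescence.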
Gal4-VP16 FLuc – inhibits Gal4-VP16 luciferase reporter, ROR gamma counter-screen. Drosophila S2 Gal4-VP16 UAS-luciferase, luminescence, 20 h. Potency, µM (doses to about 53.6 µM), for inactives: at the highest dose activity, negative = inhibition, usual class: inhibitors. 310,000 tested, 3.5% active. AID 2546;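 also: Gal4-VP16 expression switched on by copper sulfate through the metallothionein promoter; potency is read from the fitted curve at half-maximal effect; nearly all actives have a fitted effect of over 50% in size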
RORgamma inh – inhibitors of mouse ROR gamma transcriptional activity. AID 2551. Drosophila S2 Gal4-RORgamma UAS-luciferase reporter, 20 h. Potency, µM (doses to about 53.6 µM), for the others: top-dose activity change, negative = inhibition, most hits filed as inhibitors. 310,000 tested, 5.4% active. P51450; also: potency is read from the fitted curve at half-maximal effect; nearly all actives have a fitted effect of over 60% in size
Target sequence (P51450 whole entry, looked up, the tested form may be a part): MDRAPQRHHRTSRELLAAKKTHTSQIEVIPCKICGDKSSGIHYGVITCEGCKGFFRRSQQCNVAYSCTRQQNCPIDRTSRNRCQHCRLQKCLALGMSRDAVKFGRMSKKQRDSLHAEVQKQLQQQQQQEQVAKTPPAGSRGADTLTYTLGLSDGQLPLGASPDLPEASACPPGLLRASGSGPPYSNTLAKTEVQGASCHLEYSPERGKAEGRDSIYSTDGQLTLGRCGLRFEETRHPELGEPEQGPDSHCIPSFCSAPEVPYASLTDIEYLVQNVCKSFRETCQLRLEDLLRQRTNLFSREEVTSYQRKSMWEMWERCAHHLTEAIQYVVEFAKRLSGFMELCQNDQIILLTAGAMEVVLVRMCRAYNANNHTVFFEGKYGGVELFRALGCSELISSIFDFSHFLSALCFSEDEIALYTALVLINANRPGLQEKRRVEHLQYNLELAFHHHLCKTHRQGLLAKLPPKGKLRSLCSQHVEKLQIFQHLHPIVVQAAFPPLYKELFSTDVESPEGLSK
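Read-out: Photinus luciferase luminescence; inhibitors lower reporter signal. Insect Schneider cells with Gal4-ROR gamma fusion under metallothionein promoter, UAS reporter; 700 uM final copper sulfate induction, 20 hr, ambient temperature.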
An asterisk follows results filed as active; ? = inconclusive; / = no result given; [ ] = remark or other dose. The list is not random: actives were taken first. Their share in the collection is about 18%. Unless noted, calls follow the shape of the dose curve; as a rule, active = well fitted curve in the direction sought with a large enough effect; inconclusive = small, poorly fitted or top-dose-only effect, or another doubt; inactive = no such curve, though single readings can be large; an effect the other way counts as inactive or inconclusive. Unless noted, % is scaled to controls: 0 for no effect and ±100 for the full control effect.

SMILES	LDHA inh	IL-1B inflam inh	DT40 TDP1 no CPT	DT40 TDP1 CPT	Gal4-VP16 FLuc	RORgamma inh
CCN1CCN(c2c(S(=O)(=O)c3ccc(Cl)cc3)cnc3ccccc23)CC1	-9	/	?	13µM*	/	/
O=[N+]([O-])c1cccc(-c2nc(-c3ccccn3)no2)c1	0	14	-25%	-1%	?	11µM*
CN(C)CCNC(=O)C1CCN(c2nc(Cl)nc3nc[nH]c23)CC1	6	/	/	/	/	/
Cc1ccc(C(=O)OC(C(=O)Nc2ccc(Cl)cc2C(F)(F)F)c2ccccc2)cc1 (stereo unspecified)	1	14	23µM*	?	-2%	1%
Cc1cccnc1C(NC(=O)C1CCN(CCOc2ccc(F)cc2)CC1)c1ccc(F)cc1 (stereo unspecified)	2	?	?	?	/	/
COc1cc(C(O)c2nc(-c3ccc(F)c(Cl)c3)cs2)ccc1F (stereo unspecified)	-7	?	?	?	/	/
CC(C)(C)c1ccc(Oc2ccc(NC(=O)CCC(=O)OCC(=O)c3ccccc3)cc2)cc1	3	/	13µM*	15µM*	/	/
Clc1ccc(OCCCNCc2ccccc2)c(Br)c1	-6	/	16µM*	15µM*	-7%	0%
CCOC(=O)C1CCN(c2nc(-c3ccc(OC)c(OC)c3)nc3cc(OCC)c(OC)cc23)CC1	2	/	/	/	/	/
Cc1ccccc1Nc1nc(N)nc(CSCc2ccc(C#N)cc2)n1	5	/	/	/	/	/
COc1cc2c(cc1OC)C(C1C(=O)CCCC1=O)N(C(=O)CCl)CC2 (stereo unspecified)	2	33	11%	13%	5%	-16%
COc1ccc(N2CC(NC(=O)COc3cccc(C)c3)CC2=O)cc1OC (stereo unspecified)	0	/	21µM*	-28%	/	/
CC12CCC(C(=O)Nc3ccc(SC(F)F)cc3)(CC1=O)C2(C)C (stereo unspecified)	-4	-81*	-27%	?	-2%	24%
CCOc1ccccc1-c1cc(C(=O)N/N=C/c2cccnc2)c2ccccc2n1	-6	-6	1.5µM*	?	/	/
CC(CNC(=O)C1CCCC1)NC(=O)C1CCCC1 (stereo unspecified)	-3	/	/	/	/	/
Cc1ccc(CSc2nnc(-c3cccc(S(=O)(=O)N4CCOCC4)c3)n2C2CCCC2)cc1	-1	-55*	12µM*	15µM*	-20%	44%
COc1ccc(/C=C/C(=O)Nc2cccc(S(=O)(=O)NC3=NCCCCC3)c2)c(OC)c1	1	-18	12µM*	16µM*	/	/
CCSc1oc(-c2ccccc2)nc1S(=O)(=O)c1ccc(C)cc1	-9	/	/	/	/	/
COc1cccc(C2CC(c3c(-c4ccccc4)c4cc(Cl)ccc4[nH]c3=O)=NN2S(C)(=O)=O)c1OC (stereo unspecified)	-6	?	16µM*	21µM*	?	-19%
CCOc1ccc2[nH]c3c(NCCO)ncnc3c2c1	-1	-26	1%	-14%	-4%	3%
Cc1ccc(S(=O)(=O)NCc2c(C)nn(Cc3ccccc3)c2C)cc1	6	/	/	/	/	/
CCOc1cc(/C=C2\CCCC(C(=O)C(F)(F)F)=C2O)ccc1O	6	?	23µM*	23µM*	-21%	?
CC1CCCN(S(=O)(=O)c2cc3ccccc3oc2=O)C1 (stereo unspecified)	0	/	/	/	/	/
CCOc1ccccc1NC(=S)N1CCN(c2ccc(O)cc2)CC1	11	26	?	?	17%	-15%
CCCCNC(=S)Nc1ccc(Cl)cc1	-4	-9	23µM*	?	?	7.1µM*
SMILES	LDHA inh	IL-1B inflam inh	DT40 TDP1 no CPT	DT40 TDP1 CPT	Gal4-VP16 FLuc	RORgamma inh
Cc1ccc2[nH]c(C(=O)N/N=C/c3ccccc3O)c(C)c2c1	-4	96	4.6µM*	4.6µM*	6.3µM*	1µM*
COC(=O)[C@]12CCCCC=C1N(Cc1ccc3c(c1)OCO3)C(=O)[C@H](CC(=O)NCCCCc1ccccc1)C2	-2	-55*	?	?	/	/
CCN(CC)C(=S)SC(C(=O)NC(N)=O)C(C)C (stereo unspecified)	14	/	/	/	/	/
Cc1cc(C)cc(NC(=S)Nc2cccc3ccccc23)c1	5	1	-24%	?	22%	22%
CSCCC(c1nnnn1C(C)(C)C)N1CCN(C/C=C/c2ccccc2)CC1 (stereo unspecified)	-2	-9	?	?	/	/
COc1ccc(Nc2nc3cc(-c4ccsc4)sc3c(=O)n2C)cc1OC	-3	14	?	13µM*	/	/
Cc1cc(C)c2nc(C(F)(F)F)c(C#N)c(N)c2c1	-6	35	?	?	6%	?
CNC(=O)CSc1nc(N)c2c3c(sc2n1)CCC3	4	-1	2%	2%	0%	-8%
COc1ccc(NC(=O)c2ccc3ccccc3n2)cc1S(=O)(=O)Nc1ccccc1Cl	2	9	23µM*	?	-25%	35%[10 µM]
CC(Sc1ncnc2nc[nH]c12)C(=O)Nc1ccccc1Cl (stereo unspecified)	-3	/	/	/	/	/
Cc1nc2c(c(C)nn2C(C)(C)C)c(C)c1CCC(=O)Nc1ccc(Br)cc1Br	0	/	26µM*	?	/	/
CCOCCCNS(=O)(=O)c1ccc(NC(=O)N2c3ccccc3Sc3ccccc32)cc1	-7	?	?	23µM*	2%	-26%
CCCc1nc2c(C)cc(Br)cn2c1Cc1ccsc1	5	25	23µM*	?	/	/
Cc1ccc(C)c(NC(=O)c2cccc[n+]2[O-])c1	12	/	/	/	/	/
CSCc1cc(N(C)c2ccccc2)nc(-c2ccccn2)n1	3	18	4.6µM*	2.9µM*	3.2µM*	0.56µM*
Cc1cccc(C2CCCN2C(=O)Nc2ccc(Br)c(C)c2)c1 (stereo unspecified)	2	/	/	/	/	/
CCC/C=N/NC(=O)c1ccccc1C	0	/	/	/	/	/
CCc1ccc2[nH]c(C)c(CN3CCCC(C)C3)c(=O)c2c1 (stereo unspecified)	-6	/	/	/	/	/
